PubChem BioAssay (Tox21)
Records with an inconclusive call do not appear. Entries that show only a call come without a potency. Unmarked numbers belong to inactive results. Activity calls are given as the source filed them. Unless noted, calls follow the shape of the dose curve; as a rule, active = well fitted curve in the direction sought with a large enough effect in the repeat runs; inconclusive = weak or mixed curves; inactive = no such curve, though single readings can be large; an effect the other way counts as inactive or inconclusive.

How the values were obtained:
[1] = qHTS assay to identify small molecule antagonists of the vitamin D receptor (VDR) signaling pathway - cell viability counter screen (AID 743225); also: nearly all actives have a fitted effect of over 50% in size
Outline: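 HEK293T VDR-bla; cpd + 1a,25-(OH)2D3 3 nM final, 16 h 37C/5% CO2; B/G FRET substrate 2 h RT; then CellTiter-Glo 30 min RT, luminescence.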

[2] = qHTS assay to identify small molecule agonists of the NFkB signaling pathway (AID 1159509; active = well fitted curve in the direction sought with a large enough effect in the signal ratio in the repeat runs, not every such curve was filed as active; the % refers to the signal ratio; also: series mostly up to about 61 µM)
Outline: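 NFkB-bla ME-180 cells with a beta-lactamase reporter under an NF-kB response element were plated overnight, treated with compounds in DMSO for 5 hr at 37 C, then loaded with FRET substrate for 1.5 hr at room temperature.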

[3] = qHTS assay to identify small molecule agonists of the NFkB signaling pathway - cell viability counter screen (AID 1159515; calls by dose curve; also: series mostly up to about 61 µM; nearly all actives have a fitted effect of over 55% in size)
Outline: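 Multiplexed viability readout: after the 5 hr compound exposure and 1.5 hr FRET substrate step, CellTiter-Glo reagent went into the same NFkB-bla ME-180 wells; ATP luminescence was measured after 30 min at room temperature.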

[4] = qHTS assay to identify small molecule agonists of the endoplasmic reticulum stress response signaling pathway (AID 1159516; active = well fitted activation curve with a large enough effect in the signal ratio in the repeat runs, not every such curve was filed as active; the % refers to the signal ratio)
Outline: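 Tox21 10K library screened in quantitative HTS format on ESRE-bla HeLa cells, a beta-lactamase reporter under ER stress response element control; 5 hr treatment, FRET read.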

[5] = qHTS assay to identify small molecule agonists of the endoplasmic reticulum stress response signaling pathway - cell viability counter screen (AID 1159517; calls by dose curve; also: series mostly up to about 61 µM; nearly all actives have a fitted effect of over 50% in size)
Outline: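 Luminescence readout: CellTiter-Glo, 30 min RT, same wells as the ESRE-bla reporter read. HeLa ESRE-bla, 1,500 cells/well, o/n 37 C; cpd 5 hr 37 C/5% CO2.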

[6] = qHTS assay to identify small molecule antagonists of the retinoid-related orphan receptor gamma (ROR-gamma) signaling pathway - cell viability counter screen (AID 1159520); also: nearly all actives have a fitted effect of over 50% in size
Outline: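 Tet-on ROR gamma CHO cells (1,000/well) were plated 4 hr, given compounds in DMSO for 2 hr at 37 C, then induced with 1 uM final doxycycline for 16 hr. Viability was read as ATP by CellTiter-Glo luminescence after 30 min.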

[7] = target: Nuclear receptor ROR-gamma (Homo sapiens) (UniProt P51449); assay: qHTS assay to identify small molecule antagonists of the retinoid-related orphan receptor gamma (ROR-gamma) signaling pathway (AID 1159521; also: nearly all actives have a fitted effect of over 50% in size; also: potency is read from the fitted curve at half-maximal effect)
Outline: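 Cells were plated, rested 4 h at 37 C, exposed to compounds for 2 h, then given 1 uM final doxycycline hyclate to induce RORγ expression. After 16 h, ONE-Glo luminescence from the ROR response element reporter was measured.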

[8] = qHTS assay to identify small molecule agonists of the AP-1 signaling pathway - cell viability counter screen (AID 1159525; calls by dose curve; also: nearly all actives have a fitted effect of over 55% in size)
Outline: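 ME-180 AP-1-bla, 2500 cells/well, Opti-MEM + 0.5% dialyzed FBS; overnight 37 °C; cpd 15-pt titration, 5 h 37 °C; CellTiter-Glo 30 min RT; luminescence read; normalised to TOAB and DMSO controls.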

[9] = qHTS assay to identify small molecule agonists of the AP-1 signaling pathway (AID 1159526; calls by dose curve; also: potency is read from the fitted curve at half-maximal effect)
[10] = qHTS assay to identify small molecule agonists of the RXR signaling pathway - cell viability counter screen (AID 1159529); also: nearly all actives have a fitted effect of over 50% in size; also: potency is read from the fitted curve at half-maximal effect
Outline: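 Steps: seed RXR-alpha-UAS-bla HEK 293T cells in assay medium containing 2% charcoal-stripped FBS; incubate 5 hr; add compounds in DMSO; incubate 16 hr at 37 C; after the bla read, add CellTiter-Glo and read luminescence at 30 min.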

[11] = qHTS assay to identify small molecule antagonists of the retinoid acid receptor (RAR) signaling pathway - cell viability counter screen (AID 1159551); also: nearly all actives have a fitted effect of over 35% in size
Outline: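 Cytotoxicity counter screen in C3RL4 cells: 6 h compound exposure with 1 uM retinol (final), viability from cellular ATP by luminescence.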

[12] = qHTS assay to identify small molecule agonists of the vitamin D receptor (VDR) signaling pathway - cell viability counter screen (AID 743224)
Outline: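 Viability is measured in the same wells as the VDR-bla reporter assay: after 16 h compound treatment and 2 h substrate loading, CellTiter-Glo is added and luminescence read 30 min later.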

[13] = qHTS assay to identify small molecule antagonists of the retinoic acid receptor (RAR) signaling pathway (AID 1159552; also: nearly all actives have a fitted effect of over 50% in size)
Outline: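 Retinol at 1 uM final stimulated RARE-luciferase expression in C3RL4 cells exposed to test compounds for 6 hr at 37 C. Reduced luminescence, read 30 min after detection reagent, indicated pathway antagonism.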

[14] = qHTS assay to identify small molecule agonists of the retinoic acid receptor (RAR) signaling pathway (AID 1159553)
Outline: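 Agonist activity was scored in C3RL4 cells bearing a retinoic acid response element luciferase construct. Cells were treated with compounds for 6 hr at 37 C, and luciferase signal was measured as luminescence.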

[15] = qHTS assay to identify small molecule antagonists of the estrogen related receptor (ERR) signaling pathway - cell viability counter screen (AID 1224818);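 also: series mostly up to about 46 µM; viability measured after 17.5 h of compound exposure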
Outline: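 Cells carrying the ERR pathway reporter were seeded and incubated for 6 hours before compound addition. After a 17.5-hour exposure at 37 C, live-cell protease activity was measured by CellTiter-Fluor fluorescence following 30 minutes of incubation.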

[16] = qHTS assay to identify small molecule antagonists of the estrogen related receptor signaling pathway with the pleiotropic PPARgamma coactivator (PGC) cell viability counter screen (AID 1224822;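 also: series mostly up to about 46 µM; viability read after 17.5 h compound exposure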)
Outline: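 Seed PGC/ERR cells (2,000/well); incubate 6 h at 37 C/5% CO2; pin-transfer compounds in DMSO; incubate 17.5 h at 37 C; add CellTiter-Fluor; after 30 min read fluorescence.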

Row | SMILES | outcome [1] | outcome [2] | outcome [3] | outcome [4] | outcome [5] | Potency [6] | Potency [7] | outcome [8] | Potency [9] | Potency [10] | outcome [11] | outcome [12] | outcome [13] | Potency [14] | outcome [15] | outcome [16]
1 | CCCCC(CC)COCCC#N (configuration not stated) | inactive | inactive | inactive | inactive | inactive | inactive | inactive | inactive | inactive | inactive | inactive |  |  |  |  | 
2 | CC(=O)Nc1ccccc1O | inactive | inactive | inactive | inactive | inactive | inactive | inactive | inactive | inactive | inactive | inactive | inactive |  |  |  | 
3 | [O-][n+]1ccc(Cl)cc1 | inactive | inactive | inactive | inactive | inactive | inactive | inactive | inactive | inactive | inactive | inactive |  | inactive |  |  | 
4 | CC(C)CCCCCOC(=O)CS | inactive | inactive | inactive | inactive | inactive | inactive | inactive | inactive | inactive | inactive |  | inactive | inactive |  |  | 
5 | CC(C)Oc1ccccc1O | inactive | inactive | inactive | inactive | inactive | inactive | inactive | inactive | inactive | inactive | inactive | inactive |  |  |  | 
6 | O=c1[nH][nH]c2ccccc12 | inactive | inactive | inactive | inactive | inactive | inactive | 15.6 µM (active) | inactive | 49.9 µM (active) | inactive | inactive | inactive |  | inactive |  | 
7 | COc1ccc(/C=C/S(=O)(=O)NC(=O)c2ccc(C)cc2Cl)cc1 |  | inactive | inactive | inactive | inactive | inactive | inactive | inactive | inactive | inactive |  | inactive | inactive | inactive |  | 
8 | FC1(F)C(F)(F)C(F)(F)C2(F)C(F)(C1(F)F)C(F)(F)C(F)(F)C1(F)C(F)(F)C(F)(F)C(F)(F)C(F)(F)C12F (configuration not stated) |  | inactive | inactive | inactive | inactive | inactive | inactive | inactive | inactive | inactive | inactive | inactive |  |  |  | 
9 | O=C(O)c1cccc(C(=O)O)c1C(=O)O | inactive | inactive | inactive | inactive | inactive | inactive | inactive | inactive | inactive | 24.8 µM (active) | inactive | inactive | inactive |  |  | 
10 | O=C(O)c1c2ccccc2cc2ccccc12 | inactive | inactive | inactive | inactive | inactive | inactive | 13.6 µM (active) | inactive | 24.5 µM (active) | inactive | inactive | inactive |  |  |  | 
11 | CCC(CC)C(=O)O | inactive | inactive | inactive | inactive | inactive | inactive | inactive | inactive | inactive | inactive | inactive |  | inactive |  |  | 
12 | CCCc1nc(C)c2c(=O)[nH]c(-c3cc(S(=O)(=O)N4CCN(CC)CC4)ccc3OCC)nn12 |  | inactive | inactive | inactive | inactive | inactive | inactive | inactive | inactive | inactive |  | inactive | inactive | inactive |  | 
13 | Clc1ccccc1-c1nc(-c2ccncc2)no1 | inactive | inactive | inactive | inactive | inactive | inactive | inactive | inactive | inactive | inactive | inactive | inactive | inactive |  |  | 
14 | OCCOc1cccc(OCCO)c1 | inactive | inactive | inactive | inactive | inactive | inactive | inactive | inactive | inactive | inactive | inactive | inactive | inactive |  |  | 
15 | CC(=O)c1ccc(Cl)c(Cl)c1Cl | inactive | inactive | inactive | inactive | inactive | inactive | inactive | inactive | inactive | inactive | inactive | inactive | inactive |  |  | 
16 | Nc1nc(Cl)nc2c1ncn2[C@H]1C[C@H](O)[C@@H](CO)O1 | inactive | inactive | inactive | inactive | inactive | inactive | inactive | inactive | inactive | inactive | inactive | inactive |  |  |  | 
17 | C=Cc1ccc(C=C)cc1 | inactive | inactive | inactive | inactive | inactive | inactive | inactive | inactive | inactive | inactive | inactive | inactive |  |  |  | 
18 | C/C(=C\C(C)CC(C)CC(C)C)C1CC(=O)OC1=O (configuration not stated) | inactive | inactive | inactive | inactive | inactive | inactive | inactive | inactive | inactive | inactive | inactive | inactive |  |  |  | 
19 | NC(=O)c1ccccc1 | inactive | inactive | inactive | inactive | inactive | inactive | inactive | inactive | inactive | inactive | inactive |  |  | inactive | inactive | inactive
20 | CS(C)=O | inactive | inactive | inactive | inactive | inactive | inactive | inactive | inactive | inactive | inactive |  |  | inactive | inactive |  | 
21 | CC(C)(C)c1cc(C=O)cc(C(C)(C)C)c1O | inactive | inactive | inactive | inactive | inactive | inactive | inactive | inactive | inactive | inactive | inactive | inactive |  |  |  | 
